Assay results reported in the supplement of paper PMC12645437, “Orthogonal IMiD-Degron Pairs Induce Selective Protein Degradation in Cells” (ACS Chemical Biology, 2025).
The full ranking holds about 8,300 sequences; the median of “log2 fold change of degron read counts, EGFP-low vs EGFP+ sorted cells (limma voom), compound-induced degradation” is about -1.1, and the highest 2% start at about 3.2. Shown is part of a subset that was picked to be rich in the highest values.

Target: T1, CRBN, Q96SW2
T1 chain: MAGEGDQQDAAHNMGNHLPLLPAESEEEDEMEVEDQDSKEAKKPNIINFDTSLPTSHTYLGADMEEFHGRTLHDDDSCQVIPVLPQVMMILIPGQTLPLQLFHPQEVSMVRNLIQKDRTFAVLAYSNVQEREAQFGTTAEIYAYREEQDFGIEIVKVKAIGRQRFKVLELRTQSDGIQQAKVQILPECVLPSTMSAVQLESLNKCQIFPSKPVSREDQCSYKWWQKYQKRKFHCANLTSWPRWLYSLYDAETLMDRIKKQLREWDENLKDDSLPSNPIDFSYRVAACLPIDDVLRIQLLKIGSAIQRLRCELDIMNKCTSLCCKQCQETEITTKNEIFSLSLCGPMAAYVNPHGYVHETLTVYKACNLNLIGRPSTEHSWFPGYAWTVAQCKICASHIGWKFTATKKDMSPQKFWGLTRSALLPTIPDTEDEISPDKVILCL
Test: log2 fold change of degron read counts, EGFP-low vs EGFP+ sorted cells (limma voom), compound-induced degradation; higher = more compound-induced degradation of the degron-EGFP fusion; degrons are variants of IKZF1/3 zinc finger 2; compound dose not given here
Conditions: Jurkat, 18 h

[1] = compound: compound 19 (5-tert-butyl-thalidomide)
[2] = compound: compound 22 (5-morpholino-thalidomide)
[3] = compound: compound 33 (diphenyl IMiD analogue)
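Note: pooled lentiviral library of zinc finger degron-EGFP fusions in mCherry-positive Jurkat cells, FACS-sorted after compound exposure, with degron abundance counted by next-generation sequencing.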

FDCPICGHFFTQKGNLLRHIKL [46F_47D_49P_50I_52G_53H_54F_55F_67L_, Q9UKT9]
log2 fold change of degron read counts [1]: -1.89
log2 fold change of degron read counts [2]: -2.22
log2 fold change of degron read counts [3]: -1.79
log2 fold change of degron read counts (compound: thalidomide): -1.75

FICDVCGAWFTQKGNLLRHIKL [46F_47I_49D_50V_52G_53A_54W_55F_67L_, Q9UKT9]
log2 fold change of degron read counts [1]: -2.55
log2 fold change of degron read counts [2]: -1.74
log2 fold change of degron read counts [3]: -0.491
log2 fold change of degron read counts (compound: thalidomide): -1.83

FMCPQCGARFTQKGNLLRHIKL [46F_47M_49P_50Q_52G_53A_54R_55F_67L_, Q9UKT9]
log2 fold change of degron read counts [1]: -1.45
log2 fold change of degron read counts [2]: -1.19
log2 fold change of degron read counts [3]: 0.32
log2 fold change of degron read counts (compound: thalidomide): -0.605

FGCNVCGAEFTQKGNLLRHIKL [46F_47G_49N_50V_52G_53A_54E_55F_67L_, Q9UKT9]
log2 fold change of degron read counts [1]: -2.62
log2 fold change of degron read counts [2]: -1.85
log2 fold change of degron read counts [3]: -0.606
log2 fold change of degron read counts (compound: thalidomide): -0.925

FTCNQCGRVFTQKGNLLRHIKL [46F_47T_49N_50Q_52G_53R_54V_55F_67L_, Q9UKT9]
log2 fold change of degron read counts [1]: -2.75
log2 fold change of degron read counts [2]: -3.29
log2 fold change of degron read counts [3]: -2.33
log2 fold change of degron read counts (compound: thalidomide): -2.08

FECPVCGAPFTQKGNLLRHIKL [46F_47E_49P_50V_52G_53A_54P_55F_67L_, Q9UKT9]
log2 fold change of degron read counts [1]: 1.88
log2 fold change of degron read counts [2]: -0.29
log2 fold change of degron read counts [3]: 1.64
log2 fold change of degron read counts (compound: thalidomide): 2.65

FTCPVCGAPFTQKGNLLRHIKL [46F_47T_49P_50V_52G_53A_54P_55F_67L_, Q9UKT9]
log2 fold change of degron read counts [1]: 1.88
log2 fold change of degron read counts [2]: 3.16
log2 fold change of degron read counts [3]: 2.41
log2 fold change of degron read counts (compound: thalidomide): 3.03

FNCNVCGAPFTQKGNLLRHIKL [46F_47N_49N_50V_52G_53A_54P_55F_67L_, Q9UKT9]
log2 fold change of degron read counts [1]: 1
log2 fold change of degron read counts [2]: -0.317
log2 fold change of degron read counts [3]: -0.912
log2 fold change of degron read counts (compound: thalidomide): -0.29

FNCPVCGAPFTQKGNLLRHIKL [46F_47N_49P_50V_52G_53A_54P_55F_67L_, Q9UKT9]
log2 fold change of degron read counts [1]: 3.41
log2 fold change of degron read counts [2]: 2.62
log2 fold change of degron read counts [3]: 1.33
log2 fold change of degron read counts (compound: thalidomide): 2.25

FVCPVCGAPFTQKGNLLRHIKL [46F_47V_49P_50V_52G_53A_54P_55F_67L_, Q9UKT9]
log2 fold change of degron read counts [1]: 1.79
log2 fold change of degron read counts [2]: 3.33
log2 fold change of degron read counts [3]: 2.13
log2 fold change of degron read counts (compound: thalidomide): 3.19

FWCPVCGAPFTQKGNLLRHIKL [46F_47W_49P_50V_52G_53A_54P_55F_67L_, Q9UKT9]
log2 fold change of degron read counts [1]: 3.23
log2 fold change of degron read counts [2]: 2.92
log2 fold change of degron read counts [3]: 2.67
log2 fold change of degron read counts (compound: thalidomide): 1.06

FMCPVCGAPFTQKGNLLRHIKL [46F_47M_49P_50V_52G_53A_54P_55F_67L_, Q9UKT9]
log2 fold change of degron read counts [1]: 2.53
log2 fold change of degron read counts [2]: 3.59
log2 fold change of degron read counts [3]: 3.09
log2 fold change of degron read counts (compound: thalidomide): 2.96

FYCDVCGAPFTQKGNLLRHIKL [46F_47Y_49D_50V_52G_53A_54P_55F_67L_, Q9UKT9]
log2 fold change of degron read counts [1]: 3.09
log2 fold change of degron read counts [2]: 2.39
log2 fold change of degron read counts [3]: 1.86
log2 fold change of degron read counts (compound: thalidomide): -0.588

FYCNVCGAPFTQKGNLLRHIKL [46F_47Y_49N_50V_52G_53A_54P_55F_67L_, Q9UKT9]
log2 fold change of degron read counts [1]: 2.95
log2 fold change of degron read counts [2]: 2.35
log2 fold change of degron read counts [3]: 1.69
log2 fold change of degron read counts (compound: thalidomide): -0.11

FYCPVCGAPFTQKGNLLRHIKL [46F_47Y_49P_50V_52G_53A_54P_55F_67L_, Q9UKT9]
log2 fold change of degron read counts [1]: 3.48
log2 fold change of degron read counts [2]: 3.24
log2 fold change of degron read counts [3]: 2.82
log2 fold change of degron read counts (compound: thalidomide): 1.62

FHCPVCGAPFTQKGNLLRHIKL [46F_47H_49P_50V_52G_53A_54P_55F_67L_, Q9UKT9]
log2 fold change of degron read counts [1]: 3.2
log2 fold change of degron read counts [2]: 2.86
log2 fold change of degron read counts [3]: 2.5
log2 fold change of degron read counts (compound: thalidomide): 1.82

FNCDVCGAPFTQKGNLLRHIKL [46F_47N_49D_50V_52G_53A_54P_55F_67L_, Q9UKT9]
log2 fold change of degron read counts [1]: 0.937
log2 fold change of degron read counts [2]: -0.417
log2 fold change of degron read counts [3]: -1.71
log2 fold change of degron read counts (compound: thalidomide): -1.34

FCCDICGAFFTQKGNLLRHIKL [46F_47C_49D_50I_52G_53A_54F_55F_67L_, Q9UKT9]
log2 fold change of degron read counts [1]: -0.849
log2 fold change of degron read counts [2]: -1.43
log2 fold change of degron read counts [3]: -0.311
log2 fold change of degron read counts (compound: thalidomide): -2.26

FSCPQCGAHFTQKGNLLRHIKL [46F_47S_49P_50Q_52G_53A_54H_55F_67L_, Q9UKT9]
log2 fold change of degron read counts [1]: -1.06
log2 fold change of degron read counts [2]: -2.04
log2 fold change of degron read counts [3]: -0.649
log2 fold change of degron read counts (compound: thalidomide): -1.51

FSCSVCGHMFTQKGNLLRHIKL [46F_47S_49S_50V_52G_53H_54M_55F_67L_, Q9UKT9]
log2 fold change of degron read counts [1]: -2.17
log2 fold change of degron read counts [2]: -2.85
log2 fold change of degron read counts [3]: -2.33
log2 fold change of degron read counts (compound: thalidomide): -2.67

FHCNICGAGFTQKGNLLRHIKL [46F_47H_49N_50I_52G_53A_54G_55F_67L_, Q9UKT9]
log2 fold change of degron read counts [1]: 1.76
log2 fold change of degron read counts [2]: 0.175
log2 fold change of degron read counts [3]: 1.2
log2 fold change of degron read counts (compound: thalidomide): -0.885

FSCPICGRFFTQKGNLLRHIKL [46F_47S_49P_50I_52G_53R_54F_55F_67L_, Q9UKT9]
log2 fold change of degron read counts [1]: -0.54
log2 fold change of degron read counts [2]: -1.4
log2 fold change of degron read counts [3]: -0.477
log2 fold change of degron read counts (compound: thalidomide): -1.17

FKCEICGRDFTQKGNLLRHIKL [46F_47K_49E_50I_52G_53R_54D_55F_67L_, Q9UKT9]
log2 fold change of degron read counts [1]: -3.16
log2 fold change of degron read counts [2]: -3.46
log2 fold change of degron read counts [3]: -3.24
log2 fold change of degron read counts (compound: thalidomide): -2.51

FYCPICGRFFTQKGNLLRHIKL [46F_47Y_49P_50I_52G_53R_54F_55F_67L_, Q9UKT9]
log2 fold change of degron read counts [1]: -0.827
log2 fold change of degron read counts [2]: -0.851
log2 fold change of degron read counts [3]: -1
log2 fold change of degron read counts (compound: thalidomide): -2.07

LLCEICGFACTQKGNLLRHIKL [46L_47L_49E_50I_52G_53F_54A_55C_67L_, Q9UKT9]
log2 fold change of degron read counts [1]: 0.644
log2 fold change of degron read counts [2]: -0.727
log2 fold change of degron read counts [3]: 0.56
log2 fold change of degron read counts (compound: thalidomide): 1.35

FLCDQCGAYFTQKGNLLRHIKL [46F_47L_49D_50Q_52G_53A_54Y_55F_67L_, Q9UKT9]
log2 fold change of degron read counts [1]: -3.04
log2 fold change of degron read counts [2]: -2.52
log2 fold change of degron read counts [3]: -2.25
log2 fold change of degron read counts (compound: thalidomide): -2.41

LLCEICGFQCTQKGNLLRHIKL [46L_47L_49E_50I_52G_53F_54Q_55C_67L_, Q9UKT9]
log2 fold change of degron read counts [1]: 0.49
log2 fold change of degron read counts [2]: -0.719
log2 fold change of degron read counts [3]: 0.751
log2 fold change of degron read counts (compound: thalidomide): 1.99

LCCEICGFQCTQKGNLLRHIKL [46L_47C_49E_50I_52G_53F_54Q_55C_67L_, Q9UKT9]
log2 fold change of degron read counts [1]: 1.95
log2 fold change of degron read counts [2]: 1.72
log2 fold change of degron read counts [3]: 1.6
log2 fold change of degron read counts (compound: thalidomide): 1.91

LECEICGFQCTQKGNLLRHIKL [46L_47E_49E_50I_52G_53F_54Q_55C_67L_, Q9UKT9]
log2 fold change of degron read counts [1]: -0.896
log2 fold change of degron read counts [2]: -1.36
log2 fold change of degron read counts [3]: 0.772
log2 fold change of degron read counts (compound: thalidomide): 2.01

LSCEICGFQCTQKGNLLRHIKL [46L_47S_49E_50I_52G_53F_54Q_55C_67L_, Q9UKT9]
log2 fold change of degron read counts [1]: 2.4
log2 fold change of degron read counts [2]: 1.95
log2 fold change of degron read counts [3]: 0.752
log2 fold change of degron read counts (compound: thalidomide): 1.19

LMCEICGFQCTQKGNLLRHIKL [46L_47M_49E_50I_52G_53F_54Q_55C_67L_, Q9UKT9]
log2 fold change of degron read counts [1]: 0.286
log2 fold change of degron read counts [2]: 0.912
log2 fold change of degron read counts [3]: 2.55
log2 fold change of degron read counts (compound: thalidomide): 2.04

LYCEICGFQCTQKGNLLRHIKL [46L_47Y_49E_50I_52G_53F_54Q_55C_67L_, Q9UKT9]
log2 fold change of degron read counts [1]: 3.53
log2 fold change of degron read counts [2]: 3.71
log2 fold change of degron read counts [3]: 2.78
log2 fold change of degron read counts (compound: thalidomide): 1.8

LFCEICGFQCTQKGNLLRHIKL [46L_47F_49E_50I_52G_53F_54Q_55C_67L_, Q9UKT9]
log2 fold change of degron read counts [1]: 3.43
log2 fold change of degron read counts [2]: 3.41
log2 fold change of degron read counts [3]: 1.96
log2 fold change of degron read counts (compound: thalidomide): 2.09

LDCEICGFQCTQKGNLLRHIKL [46L_47D_49E_50I_52G_53F_54Q_55C_67L_, Q9UKT9]
log2 fold change of degron read counts [1]: -0.786
log2 fold change of degron read counts [2]: -1.68
log2 fold change of degron read counts [3]: -1.53
log2 fold change of degron read counts (compound: thalidomide): -0.616

LWCEICGFQCTQKGNLLRHIKL [46L_47W_49E_50I_52G_53F_54Q_55C_67L_, Q9UKT9]
log2 fold change of degron read counts [1]: 3.2
log2 fold change of degron read counts [2]: 3.49
log2 fold change of degron read counts [3]: 2.53
log2 fold change of degron read counts (compound: thalidomide): 1.13

LACEICGFQCTQKGNLLRHIKL [46L_47A_49E_50I_52G_53F_54Q_55C_67L_, Q9UKT9]
log2 fold change of degron read counts [1]: 3.16
log2 fold change of degron read counts [2]: 2.06
log2 fold change of degron read counts [3]: 0.631
log2 fold change of degron read counts (compound: thalidomide): 0.66

LICEICGFQCTQKGNLLRHIKL [46L_47I_49E_50I_52G_53F_54Q_55C_67L_, Q9UKT9]
log2 fold change of degron read counts [1]: 0.761
log2 fold change of degron read counts [2]: 2.3
log2 fold change of degron read counts [3]: 2.38
log2 fold change of degron read counts (compound: thalidomide): 3

LQCEICGFQCTQKGNLLRHIKL [46L_47Q_49E_50I_52G_53F_54Q_55C_67L_, Q9UKT9]
log2 fold change of degron read counts [1]: 0.99
log2 fold change of degron read counts [2]: 0.223
log2 fold change of degron read counts [3]: 1.43
log2 fold change of degron read counts (compound: thalidomide): 3.3
